{"source": "PubChem BioAssay AID686978", "about": "(National Center for Advancing Translational Sciences (NCATS), 2013)", "note": "Where “and” joins values, the source holds several entries; their conditions need not be identical. Identical values can stand only once. About 64,000 (15%) of roughly 420,000 compounds were called active. Not shown: some 27% with an inconclusive outcome. Calls come from the whole dose curve; as a rule, active = well fitted inhibition curve with a large enough effect; inconclusive = small, poorly fitted or top-dose-only effect; inactive = flat fitted curve, though single readings scatter. Only a sample is shown. A call without a number means that no potency is given here. Potency is the fitted concentration of half-maximal effect.", "data": [{"assay": "qHTS for Inhibitors of human tyrosyl-DNA phosphodiesterase 1 (TDP1): qHTS in cells in absence of CPT; note: nearly all actives have a fitted effect of over 55% in size", "conditions": "DT40 Tdp1-/- hTDP1 cells, no CPT, ATP luminescence, 48 h; activity change, negative = growth inhibition: at 46.2 µM (top of the series)", "procedure,_shortened": "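Chicken DT40 Tdp1-/- cells stably complemented with human TDP1 were seeded at 400 cells/well with DMSO in place of 20 nM camptothecin. After compound pinning, cells grew at least 48 hr at 37 °C; viability read by CellTiter-Glo luminescence.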", "values": [{"smiles": "Cc1ccc(OCC(=O)NNC(=S)NCc2ccccc2)cc1", "Potency": "inactive"}, {"smiles": "COC(=O)c1scc(S(=O)(=O)C(C)(C)C)c1-n1cccc1", "Potency": "inactive"}, {"smiles": "CCN(CC(=O)Nc1c(F)cccc1F)C(=O)c1ccc(Sc2nncn2C)c([N+](=O)[O-])c1", "Potency": "inactive"}, {"smiles": "COc1ccc(NC(=S)NC2CCS(=O)(=O)C2)cc1", "note": "(configuration not stated)", "Potency": "inactive"}, {"smiles": "CCSc1nnc(SCC(=O)NNC(=O)c2ccccc2F)s1", "Potency": "inactive"}, {"smiles": "O=C(CN1CCN(c2ccc(O)cc2)CC1)Nc1ccc(-c2ccccc2)cc1", "Potency": "inactive"}, {"smiles": "COc1ccccc1OCCC(=O)OCC(=O)NCc1ccccc1", "Potency": "inactive"}, {"smiles": "Nn1c(SCC(=O)Nc2nccs2)nnc1-c1ccco1", "Potency": "inactive"}, {"smiles": "CCOC(=O)Cn1c(O)c(N=NC(=O)CNC(=O)Cc2ccccc2)c2ccccc21", "Potency": "inactive"}, {"smiles": "Brc1ccc(C2CC(c3ccccc3)=Nc3ccccc3N2)cc1", "note": "(configuration not stated)", "Potency": "23.1 µM (active)"}, {"smiles": "CN1CCC(N(C)C(=O)c2ccc(Cl)c(S(=O)(=O)Nc3ccc(Cl)cc3)c2)CC1", "Potency": "inactive"}, {"smiles": "OCC[C@H]1C[C@H](O)[C@@H](O)[C@]2(Cc3ccccc3CO2)O1", "Potency": "inactive"}, {"smiles": "C=CCCC(=O)N1C[C@H]2CON(C)[C@H]2C[C@H]1c1cccc(Nc2ccccc2)c1", "Potency": "inactive"}, {"smiles": "CC(C)=CC1C(C(=O)O)C1(C)C", "note": "(configuration not stated)", "Potency": "inactive"}, {"smiles": "Cc1ccc(Nc2c(O)nc[nH]c2=O)cc1C", "Potency": "inactive"}, {"smiles": "COc1ccc(N2CCN(C(=O)[C@@H](NC(=O)c3cc(OC)cc(OC)c3)C(C)C)CC2)cc1", "Potency": "8.2 µM (active)"}, {"smiles": "O=S(=O)(NC1CC2CCC1C2)c1ccc(Cl)cc1", "note": "(configuration not stated)", "Potency": "inactive"}, {"smiles": "Cc1onc(-c2ccccc2)c1C(=O)N1CCOCC1", "Potency": "inactive"}, {"smiles": "N/C(=N\\OC(=O)Nc1ccccc1)c1ccno1", "Potency": "inactive"}, {"smiles": "CCCCNC(=O)CSc1nc2n[nH]c(C)c2c(=N)n1-c1cccc(Cl)c1C", "Potency": "20.6 µM (active) and 9.2 µM (active)"}, {"smiles": "COc1ccc(C)cc1NC(=O)CSc1nnc(CC(=O)Nc2ccccc2F)n1C", "Potency": "inactive"}, {"smiles": "Cc1ccc(-c2nnc(SC(C)C#N)n2N)cc1", "note": "(configuration not stated)", "Potency": "inactive"}, {"smiles": "Cc1cc(C)cc(C(=O)NCC(=O)OCC(=O)N2CCCCC2)c1", "Potency": "inactive"}, {"smiles": "Cc1cn(C2OC[C@@H](O)[C@@H]2CO)c(=O)[nH]c1=O", "note": "(some centres not stated)", "Potency": "inactive"}, {"smiles": "CC(=O)N(OCc1ccc(OC(C)C)c(Cl)c1)C(C)=O", "Potency": "inactive"}, {"smiles": "CCNC(=S)NNC(=O)c1ccc2ncccc2c1", "Potency": "inactive"}, {"smiles": "CC[C@]12c3[nH]c4cc(CCC(=O)N(C)C)ccc4c3CCN1C(=O)[C@@H](CC(=O)NCCCn1ccnc1)C[C@@H]2C(=O)N1CCN(C(=O)C2CC2)CC1", "Potency": "inactive"}, {"smiles": "COCCNc1nc(N)c([N+](=O)[O-])c(N2CCCCCC2)n1", "Potency": "inactive"}, {"smiles": "COc1ccc2[nH]c(=O)c(-c3noc(-c4ccc(F)cc4)n3)cc2c1", "Potency": "inactive"}, {"smiles": "COCC(=O)Nc1cc(C(=O)N2CCCC(c3ccccc3)CC2)c2c(c1)nc(-c1ccncc1)n2C", "note": "(configuration not stated)", "Potency": "inactive"}, {"smiles": "COCCn1c(=O)c(-c2ccccc2)nc2cnc(N3CCOCC3)nc21", "Potency": "inactive"}, {"smiles": "CC(=O)Nc1cccc(-c2ccnc3c2CC(C)(C(=O)NCc2ccco2)O3)c1", "note": "(configuration not stated)", "Potency": "2.91 µM (active)"}, {"smiles": "Cc1cc(NC(=O)CSc2nnnn2-c2ccc(F)cc2)no1", "Potency": "inactive"}, {"smiles": "N/C(=N\\OC(=O)CCc1ccccc1)c1cccnc1", "Potency": "inactive"}, {"smiles": "CC(C)(C)c1ccc(/C=C2\\Oc3c(ccc(O)c3CN3CCN(CCO)CC3)C2=O)cc1", "Potency": "inactive"}, {"smiles": "Cc1cccc(-n2ncc(C(=O)N3CCc4ccccc4C3)c2C2CCN(C(=O)OC(C)(C)C)CC2)c1", "Potency": "inactive"}, {"smiles": "COC(=O)c1ccc(COC(=O)C2CCN(S(=O)(=O)c3c(Cl)cccc3Cl)CC2)o1", "Potency": "inactive"}, {"smiles": "CCCN(c1ccc(C(C)C)cc1)S(=O)(=O)c1c(C)[nH]c(=O)[nH]c1=O", "Potency": "inactive"}, {"smiles": "CCN(CC(=O)NCc1cccs1)C(=O)/C=C/c1ccc(C)cc1", "Potency": "inactive"}, {"smiles": "COCCCNC(=O)C1CCC(CNS(=O)(=O)c2ccc(OC)cc2)CC1", "note": "(configuration not stated)", "Potency": "inactive"}, {"smiles": "O=C(O)c1ccccc1-c1ccccc1C(=O)Nc1nccs1", "Potency": "inactive"}, {"smiles": "COc1ccc(C(=O)OCC(=O)N2CC(=O)Nc3ccccc32)cc1Br", "Potency": "inactive"}, {"smiles": "Cn1c(CC(=O)Nc2ccccc2)nnc1SCC(=O)c1ccccc1", "Potency": "inactive"}, {"smiles": "COc1ccc(C2OC(=O)CC2C(=O)NC(C)C)cc1", "note": "(configuration not stated)", "Potency": "inactive"}, {"smiles": "O=C(c1ccc2c(c1)OCCO2)C1CCN(S(=O)(=O)c2cccc(F)c2)CC1", "Potency": "inactive"}, {"smiles": "CCOC(=O)C1CCN(S(=O)(=O)c2ccc3c(c2)N(C(C)=O)CCO3)CC1", "Potency": "inactive"}, {"smiles": "CC(C)OCC(O)CN1CCN(C(c2ccccc2)c2ccccc2)CC1", "note": "(configuration not stated)", "Potency": "inactive"}, {"smiles": "O=C1c2ccccc2C(=O)N1CCCc1nc(-c2ccccc2)no1", "Potency": "inactive"}, {"smiles": "COc1ccc(NC(=O)CCCc2nnc3n(CCC(C)C)c(=O)c4sccc4n23)c(OC)c1", "Potency": "inactive"}, {"smiles": "O=C1OC(C(O)CO)C(O)=C1O", "note": "(configuration not stated)", "Potency": "inactive"}, {"smiles": "CC(=O)Nc1cc(C(=O)NCc2ccc(F)cc2)ccc1Sc1ccc(F)cc1", "Potency": "inactive"}, {"smiles": "CN(CC(=O)Nc1cccc(F)c1)C(=O)C1CSC2(C)CCC(=O)N12", "note": "(configuration not stated)", "Potency": "inactive"}, {"smiles": "CC(=O)Nc1cccc(-c2cc(NC=O)c3ncc(-c4ccc(F)c(Cl)c4)n3c2)c1", "Potency": "16.4 µM (active)"}, {"smiles": "CCOc1cnc(C(=O)NNC(=O)c2ccccc2Br)o1", "Potency": "inactive"}, {"smiles": "CC(=O)Nc1ccc(S(=O)(=O)Nc2cc(C)cn(Cc3ccc(C)cc3)c2=O)cc1", "Potency": "11.6 µM (active)"}, {"smiles": "CC(C)(C)OC(=O)N1CCN(C(=O)c2[nH]c(C(F)(F)F)nc2-c2ccccc2)CC1", "Potency": "inactive"}, {"smiles": "Cc1ccc(C(=O)NCC(=O)OCc2nnc(-c3ccccc3)o2)cc1", "Potency": "inactive"}, {"smiles": "CCCCOC(=O)Nc1nccs1", "Potency": "inactive"}, {"smiles": "COc1cc(NC(=O)CCn2nc(C)cc2C)cc(OC)c1OC", "Potency": "inactive"}, {"smiles": "C[C@H](NC(=O)NCCc1ccccc1)C(=O)O", "Potency": "inactive"}, {"smiles": "CCOC(=O)C1=C(c2ccccc2)Nc2ncnn2C1c1ccc(Cl)cc1", "note": "(configuration not stated)", "Potency": "18.4 µM (active)"}, {"smiles": "C=C(C)Cn1c(N2CCN(CC)CC2)nc2c1c(=O)[nH]c(=O)n2C", "Potency": "inactive"}, {"smiles": "CSc1ccccc1NC(=O)CN(C)CC(=O)Nc1cccc(Br)c1", "Potency": "23.1 µM (active)"}, {"smiles": "O=C(CCCN=C1NS(=O)(=O)c2ccccc21)OCC(=O)c1ccc(F)c(F)c1", "Potency": "inactive"}, {"smiles": "Cc1nn(CC(=O)Nc2ccc(F)cc2)c(=O)c2ccccc12", "Potency": "inactive"}, {"smiles": "CC(=O)Nc1ccc(S(=O)(=O)N2CCN(CCCOc3cc(C)ccc3C)CC2)cc1", "Potency": "18.4 µM (active)"}, {"smiles": "Cc1ccc(C(=O)N/C(=C\\c2ccc(F)cc2)C(=O)NCCN2CCOCC2)cc1", "Potency": "inactive"}, {"smiles": "CCCN1CCN(CCCNC(=O)c2cnn(-c3ccc(C)cc3)c2-n2cccc2)CC1", "Potency": "inactive"}, {"smiles": "Cc1ccc(/C=N/NC(=O)CSc2nc3ccccc3o2)cc1", "Potency": "23.1 µM (active)"}, {"smiles": "O=C(c1ccco1)N1CCC[C@@]2(CCN(Cc3nccs3)C2)C1", "Potency": "inactive"}, {"smiles": "COc1ccc2c(c1)SC(C)CC2=O", "note": "(configuration not stated)", "Potency": "inactive"}, {"smiles": "CN(CC(=O)NNC(=O)CNC(=O)c1ccccc1Cl)S(=O)(=O)c1ccc(Cl)cc1", "Potency": "inactive"}, {"smiles": "CCN(CC(=O)Nc1c(F)cccc1F)C(=O)CN1c2cccc3cccc(c23)S1(=O)=O", "Potency": "inactive"}, {"smiles": "Cn1cc(S(=O)(=O)NC(c2ccccc2)c2ccccc2)c(=O)n(C)c1=O", "Potency": "inactive"}, {"smiles": "CCCc1nc2ccccc2n1C(C)C(=O)NC(C)(C)C", "note": "(configuration not stated)", "Potency": "inactive"}, {"smiles": "O=C(Nc1ccccc1C(=O)N1CCCCCC1)c1ccccc1Cl", "Potency": "inactive"}, {"smiles": "N=C(N)SCc1cccc2ccccc12", "Potency": "20.6 µM (active)"}, {"smiles": "NS(=O)(=O)c1ccc(CNC(=S)NC(=O)c2ccco2)cc1", "Potency": "inactive"}, {"smiles": "Cc1ccc(-n2ncc3c(=O)[nH]cnc32)c(C)c1", "Potency": "inactive"}, {"smiles": "CC(C)(C)c1ccc(C(=O)NCC(=O)OCN2C(=O)c3ccccc3C2=O)cc1", "Potency": "inactive"}, {"smiles": "CCc1cc2c(N3CCN(c4nnc(CC)s4)CC3)ncnc2s1", "Potency": "8.2 µM (active)"}, {"smiles": "Cc1ccc(NC(=O)CN(C)C(=O)COC(=O)c2nccnc2N)cc1", "Potency": "inactive"}, {"smiles": "O=C(CN1C(=O)NC2(CCCCCC2)C1=O)NCc1ccc(F)cc1", "Potency": "inactive"}, {"smiles": "COC(=O)c1cc(-c2cccs2)nc2ccccc12", "Potency": "inactive"}, {"smiles": "O=c1[nH][nH]c(=O)c2cc(N3CCCC3)ccc12", "Potency": "inactive"}, {"smiles": "CCc1c(O)cc2n(c1=O)-c1ccccc1C2(C)C", "Potency": "inactive"}, {"smiles": "CCN(c1ccccc1)S(=O)(=O)c1ccc2[nH]c(=O)[nH]c2c1", "Potency": "inactive"}, {"smiles": "O=C(Nc1cccc(Br)c1)C1CC(=O)N(C2CCCC2)C1", "note": "(configuration not stated)", "Potency": "inactive"}, {"smiles": "COc1ccnc(Oc2ccccc2)n1", "Potency": "inactive"}, {"smiles": "Cc1cc(C(=O)OCC(=O)NCc2ccco2)c(C)n1-c1ccccc1", "Potency": "2.06 µM (active)"}, {"smiles": "O=C(/C=C/c1cccs1)NCc1cccnc1", "Potency": "inactive"}, {"smiles": "CCCc1[nH]nc2c1C(c1ccc(Br)s1)C(C#N)=C(N)O2", "note": "(configuration not stated)", "Potency": "7.31 µM (active)"}, {"smiles": "CC1Cc2cc(/C(O)=C3\\C(=O)C(=O)N(Cc4cccnc4)C3c3ccccc3F)ccc2O1", "note": "(configuration not stated)", "Potency": "inactive"}, {"smiles": "CCN(C(=O)CSc1nnc(-c2ccc(OC(F)F)cc2)n1N)C1CCS(=O)(=O)C1", "note": "(configuration not stated)", "Potency": "inactive"}, {"smiles": "CC1(C)CC(=O)C=C(NCCCNC2CCCCC2)C1", "Potency": "inactive"}, {"smiles": "CCOC(=O)c1sc(NC(=O)CSc2n[nH]c(CC)n2)nc1C", "Potency": "inactive"}, {"smiles": "O=C(CC12CC3CC(CC(C3)C1)C2)NCc1ccco1", "Potency": "inactive"}, {"smiles": "CCCCc1ccc(NC(=O)NCc2cccnc2)cc1", "Potency": "inactive"}, {"smiles": "c1ccc2c(c1)C(=NC1CCCCC1)NC2=NC1CCCCC1", "Potency": "14.6 µM (active)"}, {"smiles": "CCOC(=O)c1ccccc1NC(=S)N1CCC(C(N)=O)CC1", "Potency": "inactive"}, {"smiles": "COc1ccc(-c2cc(C(=O)NC(Cc3c[nH]c4ccccc34)C(=O)O)c(C)o2)cc1OC", "note": "(configuration not stated)", "Potency": "29.1 µM (active)"}, {"smiles": "COC(=O)[C@@H](NC(=O)NCc1cccc(OC)c1)C(C)C", "Potency": "inactive"}, {"smiles": "CC1CCN(C(=O)c2cccc(S(=O)(=O)N3CCCc4ccccc43)c2)CC1", "Potency": "11.6 µM (active)"}, {"smiles": "Cc1cccc(NC(=O)CN2CCN(CC(=O)NCC3(N4CCCCC4)CCCCC3)CC2)c1C", "Potency": "inactive"}, {"smiles": "COc1cc(CNCc2ccc(OC)c3ccccc23)cc(OC)c1OC", "Potency": "11.6 µM (active)"}, {"smiles": "C/C=C(\\C)C(=O)N1CC2(CC(c3cccc(NC(=O)CCCCC)c3)=NO2)C[C@@H]1C(N)=O", "note": "(some centres not stated)", "Potency": "inactive"}, {"smiles": "CCOc1ccccc1C(=O)NC1(C(F)(F)F)C(=O)Nc2c1c(=O)[nH]c(=O)n2-c1ccc(F)cc1", "note": "(configuration not stated)", "Potency": "inactive"}]}]}
